Screening results from PubChem BioAssay.
A selection: hits, their analogues and other compounds. The true share with any hit is near 3.6%.
HSP90 refold inh: HSP90 inhibitors, primary screen, cell lysate, luminescence | Heat shock protein HSP 90 (rabbit reticulocyte lysate; luciferase refolding) | Rabbit reticulocyte lysate, luciferase refolding luminescence, 3 h | inhibition, % at 5.6 µM | 290,000 compounds, 0.91% hits;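 active means inhibition above the screen-wide mean plus 3 SD, computed separately per campaign, cut at about 16% in these data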;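 further: 0% = DMSO wells and 100% = 60 µM geldanamycin wells; inhibitors lower the luminescence because luciferase stays unfolded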
Peg3 promoter: Peg3 promoter-driven luciferase inhibitors, primary screen, cell-based, HeLa, luciferase luminescence; AID 588405, 2011; inhibition, % at 20 µM; HeLa PEG-Prom luciferase reporter, overnight; 360,000 compounds, 1.7% hits;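 active means inhibition of at least 50% at 20 µM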
LGR2 inh: inhibitors of bursicon-induced LGR2 CRE-luciferase signal, primary screen, cell-based, HEK293, CRE-luciferase reporter, bursicon stimulation; Drosophila bursicon receptor LGR2 (rickets); bursicon-stimulated, 4 h; inhibition, % at 9.99 µM; 380,000 compounds, 0.35% hits; AID 720647, 2013;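 active means drop in luminescence signal, shown as inhibition above about 50% in the replicate tests, limit read from the data, passing the limit was not always enough; inconclusive means probably only some replicates passing the limit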;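 further: agonist challenge used bursicon conditioned medium at about half maximal strength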
CF NFkB inh: inhibitors of PAF-induced NF-kB signaling, primary screen, cell-based, GFP fluorescence, uHTS | 360,000 compounds, 0.86% hits | KKLEB NF-kB-GFP reporter, GFP fluorescence overnight | inhibition, % at 5 µM | AID 588850, 2011;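 active means at least 50% inhibition at 5 µM, scaled per plate between neutral and stimulator controls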;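 further: PAF is a Pseudomonas aeruginosa culture filtrate used as stimulus; plate controls were PAF-stimulated DMSO wells for no effect and unstimulated DMSO wells for full effect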
Mdm2-MdmX inh: inhibitors of human Mdm2-MdmX association, primary screen, cell-based, luminescence, split luciferase, SaOS-2, uHTS. SaOS-2 split-luciferase Mdm2/MdmX complementation. inhibition, % at 8 µM. 330,000 compounds, 3% hits;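 active means inhibition of at least 50% at 8 µM in the primary screen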
Target sequence (O15151 whole entry, looked up): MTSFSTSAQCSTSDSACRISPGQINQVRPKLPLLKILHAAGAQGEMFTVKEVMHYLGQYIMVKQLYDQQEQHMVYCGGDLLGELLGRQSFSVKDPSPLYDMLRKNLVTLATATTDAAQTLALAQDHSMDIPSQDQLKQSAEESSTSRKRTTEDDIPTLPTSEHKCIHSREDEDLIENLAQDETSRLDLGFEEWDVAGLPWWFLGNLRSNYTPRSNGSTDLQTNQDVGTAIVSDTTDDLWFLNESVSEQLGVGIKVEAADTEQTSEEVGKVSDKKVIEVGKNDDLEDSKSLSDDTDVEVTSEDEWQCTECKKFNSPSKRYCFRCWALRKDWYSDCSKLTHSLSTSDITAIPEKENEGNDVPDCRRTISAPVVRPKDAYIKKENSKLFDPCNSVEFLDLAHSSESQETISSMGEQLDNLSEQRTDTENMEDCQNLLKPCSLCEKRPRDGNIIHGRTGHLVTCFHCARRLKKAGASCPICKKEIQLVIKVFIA
Target sequence (Q00987 whole entry, looked up): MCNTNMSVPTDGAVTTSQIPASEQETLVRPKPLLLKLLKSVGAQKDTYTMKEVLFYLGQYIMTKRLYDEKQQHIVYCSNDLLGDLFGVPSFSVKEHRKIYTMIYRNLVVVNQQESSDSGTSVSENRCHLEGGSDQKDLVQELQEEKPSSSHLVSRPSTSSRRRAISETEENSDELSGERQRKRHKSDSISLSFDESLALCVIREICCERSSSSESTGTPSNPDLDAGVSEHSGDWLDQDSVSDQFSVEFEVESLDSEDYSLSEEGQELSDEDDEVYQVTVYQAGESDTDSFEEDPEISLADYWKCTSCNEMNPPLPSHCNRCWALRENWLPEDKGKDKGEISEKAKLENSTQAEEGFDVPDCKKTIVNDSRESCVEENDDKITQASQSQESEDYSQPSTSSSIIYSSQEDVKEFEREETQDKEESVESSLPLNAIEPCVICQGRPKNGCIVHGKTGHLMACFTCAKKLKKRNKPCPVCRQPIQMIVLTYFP
KKLEB tox: cytotoxicity in KKLEB CF airway cells, primary screen, cytotoxicity control for CF NF-kB inhibitor project, cell-based, uHTS, fluorescence assay plates | 360,000 compounds, 0.36% hits | KKLEB CF airway cells viability, ATPlite luminescence, overnight; hits give low values; cells stimulated with P. aeruginosa culture filtrate | activity change (cytotoxicity), % at 5 µM;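 active means corrected activity change at or below -50% at 5 µM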
* hit, by the source's call; u = inconclusive; x = no result given.

SMILES | HSP90 refold inh | Peg3 promoter | LGR2 inh | CF NFkB inh | Mdm2-MdmX inh | KKLEB tox
CO[C@@H]1CN(C)C(=O)c2ccc(NC(=O)C3CC3)cc2OC[C@@H](C)N(C(=O)c2ccncc2)C[C@@H]1C | x | x | 2.8 | x | x | x
O=C(c1ccco1)N1CCN(C(=O)c2ccco2)C1=S | x | 91.9* | 83.0* | 14.9 | x | 13.6
O=C(C[C@H]1C[C@H]2c3cc(NC(=O)NC4CCCC4)ccc3O[C@H]2[C@H](CO)O1)NCc1ccc(Oc2ccccc2)cc1 | x | x | -1.0 | x | x | x
CCC(=O)N1C[C@H](C)[C@H](OC)CN(C)C(=O)c2cc(NC(=O)C3CCCCC3)ccc2OC[C@H]1C | x | x | 7.8 | x | x | x
CC(=O)N1CCCCN2[C@H](CO)[C@H](c3ccc(-c4cccc(C)c4)cc3)[C@@H]2C1 | x | x | 55.1* | x | x | x
N#C[C@@H]1[C@H](c2ccc(C#Cc3ccccc3F)cc2)[C@@H](CO)N1C(=O)C1CCCC1 | x | x | 66.1* | x | x | x
CCc1ccc(S(=O)(=O)ON2C(=O)c3ccccc3C2=O)cc1 | -0.6 | 51.3* | 19.7 | 2.9 | -20.5 | 9.5
CCNC(=O)C[C@H]1CC[C@H](NC(=O)C2CCC2)[C@@H](CO)O1 | x | x | 1.5 | x | x | x
CCN(CC)CCNC(=O)C(Cl)=C1C(Cl)=C(Cl)C(Cl)=C1Cl | x | 97.4* | 6.4 | -17.9 | x | 4.0
ClCc1nnc(-c2cc3c(s2)CCCC3)o1 | -1.6 | 108.3* | -13.6 | -4.4 | x | -14.2
Nc1nc(=S)c2ncn(C3OC(CO)C(O)C3O)c2[nH]1 (configuration not stated) | 3.1 | 29.0 | 4.8 | -9.2 | x | -1.7
NC(CCc1ccccc1)c1csc(NC(=O)Nc2ccccc2Oc2ccccc2)n1 (configuration not stated) | x | 118.1* | -18.4 | 4.2 | x | -17.8
O=[N+]([O-])c1cc(-c2nc(-c3ccncc3)no2)cc([N+](=O)[O-])c1 | 3.1 | -137.2 | -11.4 | -52.4 | -5.7 | 5.3
COc1cccc2c1-c1c(O)cccc1C2=O | 0.9 | 0.0 | 5.7 | 3.1 | 13.0 | 1.2
COCC(=O)N[C@@H]1CC[C@@H](CC(=O)NCc2ccccc2OC)O[C@@H]1CO | x | x | 78.9* | x | x | x
COC1=CC(=O)C=C(OC)C1=O | x | 102.3* | -2.7 | 24.1 | x | -9.2
CCCCCCN1C[C@@H](n2cc(COC(=O)c3ccccc3)nn2)[C@H](O)C[C@@H]1c1ccccc1 | x | 65.0* | 15.7 | 19.9 | x | 3.3
Cn1c(=O)n(CCCOc2ccc(Br)cc2)c2ccccc21 | 2.1 | -61.5 | x | 8.1 | 9.7 | -1.4
S=C(NCCCN1CCOCC1)N1CCN(c2nc(-c3ccccc3)cs2)CC1 | -0.3 | -3.6 | 4.0 | 5.0 | 19.9 | -4.2
CC1(C)CC(=O)C=C(c2ccc(-c3cnc4ccccc4c3)cc2)C1=O | x | -97.2 | 62.8* | -22.4 | x | -2.2
CCC(=O)OCC(=O)[C@@]1(OC(=O)CC)[C@@H](C)C[C@H]2[C@@H]3CCC4=CC(=O)C=C[C@]4(C)[C@@]3(Cl)[C@@H](O)C[C@@]21C | x | -7.2 | 8.8 | 67.4* | 1.7 | 29.5
COc1ccccc1-c1ccc2c(c1)O[C@H](CN(C)C(=O)c1cccnc1)[C@@H](C)CN([C@@H](C)CO)S2(=O)=O | x | x | -3.9 | x | x | x
Cc1ccc(N2C(=O)CS/C2=C(\C(Cl)=C(Cl)Cl)[N+](=O)[O-])cc1 | 6.5 | 2.1 | 7.6 | -7.5 | 4.2 | 21.8
O=C(C[C@H]1CC[C@H]2[C@@H](COC[C@@H](O)CN2Cc2cc(F)ccc2F)O1)NCc1ccccc1 | x | x | -3.0 | x | x | x
CC(C)C(=O)N1CCN(c2ccc(NC(=O)COc3ccccc3[N+](=O)[O-])cc2)CC1 | -1.0 | 90.8* | 63.5* | 10.7 | 28.6 | -5.7
SMILES | HSP90 refold inh | Peg3 promoter | LGR2 inh | CF NFkB inh | Mdm2-MdmX inh | KKLEB tox
CNC[C@H]1Oc2ccc(NS(=O)(=O)c3ccc(F)cc3)cc2CC(=O)N([C@@H](C)CO)C[C@H]1C | x | x | 9.1 | x | x | x
CCOC(=O)c1c(NC(=O)CNC2CCCCC2)sc(C)c1C | 0.2 | 90.2* | 10.3 | 23.0 | 6.7 | -8.5
C[C@H](CO)N1C[C@H](C)[C@H](CN(C)C(=O)Nc2ccc3c(c2)OCO3)OCCCC[C@H](C)Oc2ccc(NC(=O)C3CCCCC3)cc2C1=O | x | x | 57.2* | x | x | x
Cc1ccc(NC(=O)c2ncn(CCCNCCCN3CCCC3=O)n2)cc1C | x | -4.0 | 3.3 | -8.9 | x | 1.9
O=C(COc1ccccc1)Nc1nc(-c2cccnc2)cs1 | x | -23.1 | -2.8 | 14.8 | 3.3 | -0.6
CCc1nc(Nc2ccc3c(c2)OCCO3)c2oc3ccccc3c2n1 | 0.4 | 69.2* | x | -18.0 | 17.6 | -7.7
Nc1nc(=S)c2ncn([C@@H]3O[C@H](CO)[C@@H](O)[C@H]3O)c2[nH]1 | x | 62.1* | -4.6 | -10.2 | 27.0 | 15.0
O=C(Cn1cnc2sc(-c3ccccc3)cc2c1=O)NCc1ccco1 | -0.6 | -7.9 | x | 4.4 | 45.6 | 9.8
O=C(Nc1ccccc1)Nc1cccc(Cl)c1 | 2.6 | -252.0 | x | -2.7 | -18.7 | 1.4
CCCSc1cc(N2CCN(C)CC2)nc(-c2ccc(OC)cc2)n1 | 0.5 | 54.6* | x | -2.1 | 14.8 | -9.4
CCOc1cc2[nH]c(=O)n(Cc3ccc(C(=O)NCCCN4CCC(C)CC4)cc3)c(=O)c2cc1OCC | 3.2 | 82.2* | 0.8 | -11.3 | 32.5 | -3.3
CC(C)C#Cc1ccc2c(c1)O[C@H](CN(C)Cc1cncnc1)[C@@H](C)CN([C@H](C)CO)S2(=O)=O | x | x | -17.7 | x | x | x
OC(CNc1ccnc2cc(Cl)ccc12)CNC1CCCCC1 (configuration not stated) | x | 99.6* | x | -6.8 | x | -3.5
C=C1C(=O)C23C(O)C1CCC2C12CCCC(C)(COC(C)=O)C1C(O)C3(O)OC2 (configuration not stated) | x | 107.0* | 97.9* | 90.7* | x | -91.3*
CCCNC(=O)[C@H]1[C@H](CO)[C@H]2Cn3c(ccc(-c4ccccc4)c3=O)[C@H]2N1CC | x | x | -5.8 | x | x | x
[2H]C(CCOS(N)(=O)=O)c1ccc(C(C)(C)C)cc1 (configuration not stated) | -5.2 | 58.5* | -16.4 | 11.9 | 13.9 | 6.1
COC(=O)c1ccc(COc2ccc(C)c(C)c2)o1 | 16.7* | -207.0 | -113.4 | 2.1 | -26.9 | 2.6
